From PubChem BioAssay AID493083 (Broad Institute, 2011)
Screen size: about 2,400 compounds; about 95 (4%) were called active. About 3% were inconclusive and are not listed.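 How the source made its calls: active means compounds lowering signal whose fitted AC50 is at most ten times the top tested dose; inconclusive means flat fit with moderate inhibition, or poor curve fit; inactive means the rest.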 Only a sample is shown. Potency and affinity values are given separately.

Assay: GFP reporter loss versus dox-driven RFP – NIH3T3 R4 cells, cherry-pick, set 3, dose response (AID 493083);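 further: 0% = neutral control wells and -100% = didemnin B positive control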
Conditions: NIH3T3 R4 HSF-1 GFP reporter, heat shock, 48 h; series mostly up to 19.5 µM; activity change, negative = inhibition: at the top concentration

Activity change, negative = inhibition, inactive:
COC(=O)c1cc2ccsc2n1Cc1nc(-c2ccc(Cl)cc2)oc1C 3.21%
COc1ccccc1/C=C/CN1CCC(Oc2cc(C(=O)NC3CC3)ccc2OC)CC1 7.7%
CC(NO)/C(=N\O)c1cccs1 (centres undefined) 1.92%
COC(=O)C1=C(C(=O)OC)[C@@H]2N(C)c3ccccc3[C@@]23C[C@@H](C(=O)OC)N(C(=O)CC(C)C)C3=N1 0.888%
CCN1CCN(CCNC(=O)CCCCCn2c(=O)[nH]c3cc(C(=O)OC)ccc3c2=O)CC1 -7.53%
O=C(COC(=O)c1ccccc1SCC(=O)N1CCCC1)NC1CCS(=O)(=O)C1 (centres undefined) 1.73%
Cc1ccc(S(=O)(=O)N2CCCC(C(=O)NCCc3ccc4c(c3)OCO4)C2)cc1 (centres undefined) 13.8%
FC(F)Oc1ccc(NC(=S)NNc2ccnc3cc(Cl)ccc23)cc1 39.7%
CCc1ccc(C(=O)Cn2ncc(Cl)c(Cl)c2=O)cc1 -74.6%
Cc1ccc(-n2ncc(Br)c(Br)c2=O)cc1 -70.3%
CCCCCn1c(SCC(=O)CC(=O)OCC)nc2cc(C(=O)N3CCC(C(N)=O)CC3)ccc2c1=O -1.23%
CC(=O)Nc1cc[n+](C(C)C(=O)c2ccccc2)cc1 (centres undefined) -10.5%
COc1cccc(-n2ccnc2SCC(=O)Nc2ccccc2F)c1 9.89%
O=C(CCc1ccccc1)Nc1cccc([N+](=O)[O-])c1 9.15%
O=C(NN=C1CCCCCCCCCCC1)c1ccccc1F 4.34%
COc1ccc(-n2nc(C(=O)NCC(=O)NCc3ccccc3OC)c3ccccc3c2=O)c(OC)c1 -1.43%
O=C(NC1CCCCC1)C(c1ccco1)N(C(=O)c1csnn1)c1ccc(Cl)cc1 (centres undefined) 0.074%
CCC(C)NC(=O)C1(C)CCC(=O)N1Cc1ccccc1OC (centres undefined) -0.568%
O=C(O)CSc1nc(-c2ccccc2)nc2c1oc1ccccc12 -7.46%
CNC(=O)c1ccsc1NC(=O)c1ccc(Cl)s1 -0.254%
Cc1ccc(OCC(=O)NCCNC(=O)c2ccco2)cc1C -0.642%
CCCCn1c(SCC(=O)NCc2ccco2)nc2c(sc3ccccc32)c1=O -2.75%
O=C(CCl)N1N=C(c2cccs2)CC1c1ccco1 (centres undefined) 111%
COc1ccc(C2=NN(S(C)(=O)=O)C(c3cccs3)C2)cc1OC (centres undefined) 0.996%
COc1c([N+](=O)[O-])c(=O)oc2ccccc12 -1.45%
Cn1c(=O)c2ccccc2n(Cc2ccccc2Cl)c1=O 62.4%
C/C(=N\NC(=O)c1nnn(-c2nonc2N)c1C(C)C)c1ccncc1 -3.27%
COc1ccc(/C=N/NC(=O)Nc2cccc3nsnc23)cc1OC 12.9%
COc1ccc(CNC(C)CCc2ccccc2)cc1 (centres undefined) -3.43%
CCOc1ccc(NC(=O)CN(C)C(=O)c2ccc(N3CCCC3)c([N+](=O)[O-])c2)cc1OCC 4.14%
COc1cccc(N2CCN(C(=S)Nc3cc(C)cc(C)c3)CC2)c1 -4.49%
CC(CCCC(C)(C)O)NC(=O)c1ccc2oc(CCc3ccccc3)nc2c1 (centres undefined) 1.71%
COc1ccc(NC(=O)CCc2nnc3ccc(N4CCC(C)CC4)nn23)cc1OC -0.697%
O=C(O)c1cccc(NC(=S)N/N=C/c2cccnc2)c1 -3.91%
CCc1cccc2c(C(=O)COC(=O)c3ccc([N+](=O)[O-])s3)c[nH]c12 4.77%
CNC(=S)N/N=C/c1ccc(-c2cccc(C(=O)O)c2)o1 -2.88%
CCOc1ccc(NC(=O)CCCNC(=O)Cn2cnc3sc(C)c(C)c3c2=O)cc1 -1.07%
CCC(=O)n1nc(-c2cccnc2)nc1NCc1cccs1 -3.19%
COc1ccc(N=Cc2c(O)ccc3ccccc23)cc1 69.2%
O=C1CCCN1CCC1CCN(C(=O)Nc2ccccc2)CC1 -0.501%
CC(C)CCNC(=O)c1ccc2c(SCC(=O)O)c3c(nc2c1)CCC3 -3.07%
COc1ccc(OC)c(NC(=O)C2CCCN(S(=O)(=O)c3c(C)nn(C)c3C)C2)c1 (centres undefined) -0.401%
O=C(NCc1ccncc1)C(=O)Nc1nc(C23CC4CC(CC(C4)C2)C3)cs1 33.4%
Cc1cccc(C)c1NC(=O)c1cccnc1 -2.88%
COc1ccc(C)c2sc(NC(=O)C3=COCCO3)nc12 -4.67%
Cc1ccc(N2C(=O)N(CC(=O)NC(N)=O)C(=O)C2C)cc1 (centres undefined) -1.14%
COc1cccc(Nc2ccc(C(=O)O)cc2N)c1 -0.631%
Cn1c(=O)c2c(ncn2CC(=O)Nc2cccc(S(=O)(=O)Nc3ccccc3F)c2)n(C)c1=O 8.04%
C/C(=N\NC(=O)c1c(C)nc2ccccn12)c1ccc(C(C)(C)C)cc1 8.05%
CCOC(=O)c1c(C)[nH]c(C)c1S(=O)(=O)NCCc1cccs1 3.28%
CCOC(=O)c1c(N2CCCCC2)c2ccccc2[nH]c1=O 2.34%
CC(C)(C)c1ccc(/C=N/N2C(=O)CSC2=S)cc1 -1.35%
NNC(=S)Nc1ccccc1Cl -2.15%
O=C(NCCN1CCCCC1)Nc1ccccc1Cl -12.4%
CC(C)C(=O)Nc1cccc(-c2nc3ncccc3o2)c1 -3.12%
CC(=O)Nc1nn(C)c2nc(C)cc(C)c12 -7.96%
Cc1cc(C)c(NC(=O)Nc2ccc3c(c2)OCO3)c(C)c1 10.5%
O=C(/C(=C(\[O-])c1ccccc1)[n+]1ccc2ccccc2c1)c1ccc([N+](=O)[O-])cc1 -3.91%
CCOC(=O)c1sc(NC(=O)Nc2ccccc2F)nc1C 2.48%
CCOC(=O)Cc1cnc(NC(=O)c2ccccc2)s1 14.6%
N#Cc1cccc(C#N)c1Oc1ccc(S(=O)(=O)Nc2ccc(Cl)cc2)cc1 27.6%
CCOC(=O)CCCNS(=O)(=O)c1c(C)ccc2nsnc12 -5.83%
COc1ccc(-n2c(C)c(C(C)=O)c(C(C)=O)c2C)cc1 -9.69%
COc1ccc(/C=C/C(=O)NC(=S)NCCc2ccc(OC)c(OC)c2)cc1 0.071%
O=C(O)C1CCC(=O)N(C2CCCCC2)C1c1ccccc1Cl (centres undefined) -8.3%
O=C(CC1C(=O)NCCN1Cc1ccccc1F)NC1CCCCCC1 (centres undefined) -11.2%
Cc1nn(-c2ccccc2Cl)c(Cl)c1/C=N/Nc1nc2ccccc2s1 8.96%
COc1ccccc1-c1nnc(SC2CCc3ccccc3NC2=O)s1 (centres undefined) 16.7%
N#CCCn1nnc(-c2ccccc2F)n1 -4.93%
Cc1ccccc1OCC(=O)Nc1ccc2c(c1)C(=O)N(CCC(=O)O)C2=O -0.08%
O=[N+]([O-])c1ccc(Nc2ccc(F)cc2)cc1 0.888%
COc1nnc(-c2ccc(C(=O)N3C[C@@H]4C[C@H](C3)c3cccc(=O)n3C4)cc2)c2ccccc12 -9.99%
COc1ccc(S(=O)(=O)N2CCCC2)cc1C(C)C 3.89%
O=C(N1CCCCC1)N1CCN(S(=O)(=O)c2ccccc2)CC1 5.28%
CCN(C1CCS(=O)(=O)C1)S(=O)(=O)c1cccs1 (centres undefined) -2.59%
Cc1ccnc(NC(=O)CS(=O)(=O)c2ccccc2)c1 0.818%
Cc1c(Cl)cccc1NC(=O)CS(=O)(=O)c1ccccc1 -2.14%
Cc1ccccc1OCCC(=O)OCC(=O)N1c2ccccc2NC(=O)C1(C)C -1.03%
Cc1c(-c2nc(-c3ccc(C(C)(C)C)cc3)no2)n(C)oc1=O 1.67%
O=C(NCc1ccncc1)c1ccc(Cl)c(S(=O)(=O)N2CCOCC2)c1 16.6%
CCOC(=O)c1cnc2ccc(C(=O)OC)cc2c1NCCCN1CCOCC1 -0.453%
CCC(C(=O)OCC(=O)Nc1cc(Cl)ccc1Cl)c1ccccc1 (centres undefined) -0.627%
O=C(O)c1cccc(Nc2ccnc(Nc3cccc(C(=O)O)c3)n2)c1 -5.94%
Cc1cc(Nc2cccc(Cl)c2)nc(-c2ccccc2O)n1 2.12%
CC(=O)NC(=S)Nc1cccc(S(=O)(=O)NC2=NCCC2)c1 -1.24%
Cn1c(=O)c2ncn(CC(=O)Nc3ccc4c5c(cccc35)CC4)c2n(C)c1=O 29.5%
COc1ccc(OCCN2C(=O)c3ccccc3C2=O)cc1 -7.76%
CCN(CC)C(=O)CN1C(=O)/C(=C/c2ccccc2)SC1=S 6.39%
CC(C)N1CCC(N2CCN(C3CCCC3)CC2CCO)CC1 (centres undefined) -0.505%
CCCC(C)NS(=O)(=O)c1ccccc1 (centres undefined) -1.47%
CC(CCc1ccccc1)NC(=O)CCNS(=O)(=O)c1ccccc1 (centres undefined) 1.85%
Cc1ccc(-c2nnn(CC(=O)N(Cc3cccs3)C(C(=O)NC3CCCC3)c3ccncc3)n2)cc1 (centres undefined) 20.9%
CCCN(CCC)S(=O)(=O)c1ccc(NC(=O)c2cc(C(=O)OC)cc([N+](=O)[O-])c2)cc1 8.28%
NC(=O)CC(NC(=O)Cc1ccc(Cl)cc1)c1ccc(NC2CCCCCC2)c([N+](=O)[O-])c1 (centres undefined) -4.13%
Cc1cc(C)cc(SCc2noc(C(=O)NCc3ccccc3)c2C(=O)NCc2ccccc2)c1 -2.26%
O=[N+]([O-])c1ccccc1CCc1cnc(Cl)s1 -12.9%
O=C(CNC(=O)C1CCCCC1)NC1=NCCS1 -0.457%
CC(C)(C)N1[C@@H](CC(=O)O)c2cc(C(F)(F)F)ccc2S1(=O)=O 1.39%
Cc1cc(C)n(-c2ccc(NC(=O)C3CCCCN3C(=O)c3ccoc3C)cc2)n1 (centres undefined) 7.41%
COc1ccc(C(C)NC(=S)NC2CCCCC2)cc1OC (centres undefined) 3.12%
COc1ccc(C(C(=O)NC2CCCCC2)N(C(=O)CCl)c2cccc(Cl)c2)cc1 (centres undefined) 122%
O=C1N=C(N2CCCC2)S/C1=C\C=C\c1ccccc1 7.74%
Cc1nn2c(CN(C(=O)CN3CCOCC3)c3ccccc3)nnc2c2ccccc12 -1.66%
O=C(CCCCn1c(=O)[nH]c2ccsc2c1=O)NCc1cccnc1 0.446%
CCCC(=O)Nc1cccc(NC(=O)c2cccc([N+](=O)[O-])c2C)c1 8.31%
CCOC(=O)/C(C#N)=C/c1cc(C)n(-c2ccccc2)c1C 23.8%
Cc1cccc(NC(=O)c2sc(-c3ccccc3)nc2-c2ccc([N+](=O)[O-])cc2)c1 1.84%
CCCCNC(=O)C(c1ccc(OCC(=O)OC)c(C(=O)OC)c1)N(CCc1c[nH]c2ccccc12)C(=O)CCCCCN1C(=O)NC(c2ccc(-c3ccccc3)cc2)C(C(=O)OCc2ccccc2)=C1C (centres undefined) -3.99%
CC1=C(C(=O)Nc2ccccc2)C(c2cc(CN3CCOCC3)cs2)C2=C(CCCC2=O)N1 (centres undefined) -6.96%
